In PubChem BioAssay AID1159580 (chemical genetic matrix, 2015):
Among all 5,500 compounds or so, about 2,000 (36%) were called active. Roughly 18% stayed inconclusive and do not appear here. No stated cut-off is given here; in the data, active means normalized growth mostly below about 0.91 (no sharp cut-off); inconclusive means no clear call, values can overlap the other calls; inactive means mostly above about 0.92. This is one part of the list.

Assay: chemical genetic growth profiling, strain panel (AID 1159580);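 further: tested at 20 µM; growth read once vehicle control cultures reached saturation at 30 °C; 1 = growth at the plate median or of vehicle wells; lower values mean less growth of the strain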
Conditions: growth OD

Measured: normalized growth

CC[C@@H]1[C@@H](O)N2C3C[C@H]1C1C(O)[C@]4(C[C@@H]12)c1ccccc1N(C)[C@@H]34 (some centres not stated)
inactive: S. cerevisiae deletion strains, locus YJR075W, strain HOC1, hits give low values 0.986 | S. cerevisiae deletion strains, locus YKL009W, strain mrt4, hits give low values 1.02 | S. cerevisiae deletion strains, locus YKL068W, hits give low values 0.987 | S. cerevisiae deletion strains, locus YKL085W, strain MDH1 (second series), hits give low values 0.997 | S. cerevisiae deletion strains, locus YKL085W, strain MDH1, hits give low values 0.997 | S. cerevisiae deletion strains, locus YKL160W, strain elf1, hits give low values 1 | S. cerevisiae deletion strains, locus YKL190W, strain CNB1, hits give low values 0.989 | S. cerevisiae deletion strains, locus YKR001C, strain vps1, hits give low values 0.965 | S. cerevisiae deletion strains, locus YKR026C, strain gcn3, hits give low values 1.02 | S. cerevisiae deletion strains, locus YKR091W, strain srl3, hits give low values 1.03 | S. cerevisiae deletion strains, locus YLL001W, strain dnm1, hits give low values 1.02 | S. cerevisiae deletion strains, locus YLL026W, hits give low values 1 | S. cerevisiae deletion strains, locus YLL041C, strain sdh2, hits give low values 1.05 | S. cerevisiae deletion strains, locus YLR027C, strain aat2, hits give low values 1.02 | S. cerevisiae deletion strains, locus YLR039C, strain RIC1, hits give low values 0.985 | S. cerevisiae deletion strains, locus YLR058C, strain SHM2, hits give low values 0.992 | S. cerevisiae deletion strains, locus YLR102C, strain apc9, hits give low values 0.973 | S. cerevisiae deletion strains, locus YLR113W, strain HOG1, hits give low values 0.996 | S. cerevisiae deletion strains, locus YLR221C, strain rsa3, hits give low values 1.01 | S. cerevisiae deletion strains, locus YLR258W, strain gsy2, hits give low values 1.03 | S. cerevisiae deletion strains, locus YLR262C, strain YPT6 (second series), hits give low values 1.01 | S. cerevisiae deletion strains, locus YLR262C, strain YPT6, hits give low values 0.984 | S. cerevisiae deletion strains, locus YLR268W, strain sec22, hits give low values 0.935 | S. cerevisiae deletion strains, locus YLR320W, strain mms22, hits give low values 1.01 | S. cerevisiae deletion strains, locus YLR330W, strain CHS5, hits give low values 0.994 | S. cerevisiae deletion strains, locus YLR342W, strain FKS1 (second series), hits give low values 1.01 | S. cerevisiae deletion strains, locus YLR342W, strain FKS1, hits give low values 1.01 | S. cerevisiae deletion strains, locus YLR357W, strain rsc2, hits give low values 1.09 | S. cerevisiae deletion strains, locus YLR370C, strain arc18, hits give low values 1.03 | S. cerevisiae deletion strains, locus YLR371W, strain rom2, hits give low values 0.975 | S. cerevisiae deletion strains, locus YLR384C, strain iki3, hits give low values 1.03 | S. cerevisiae deletion strains, locus YLR418C, strain cdc73, hits give low values 0.961 | S. cerevisiae deletion strains, locus YML016C, strain PPZ1, hits give low values 0.992 | S. cerevisiae deletion strains, locus YML032C, strain rad52, hits give low values 0.954 | S. cerevisiae deletion strains, locus YML120C, strain ndi1, hits give low values 1.02 | S. cerevisiae deletion strains, locus YML124C, strain tub3, hits give low values 0.982 | S. cerevisiae deletion strains, locus YMR058W, strain fet3, hits give low values 1.01 | S. cerevisiae deletion strains, locus YMR078C, strain ctf18, hits give low values 0.958 | S. cerevisiae deletion strains, locus YMR125W, strain sto1, hits give low values 1.06 | S. cerevisiae deletion strains, locus YMR129W, hits give low values 1.01 | S. cerevisiae deletion strains, locus YMR205C, strain PFK2, hits give low values 1.03 | S. cerevisiae deletion strains, locus YMR223W, strain ubp8, hits give low values 0.996 | S. cerevisiae deletion strains, locus YMR231W, strain pep5, hits give low values 1.03 | S. cerevisiae deletion strains, locus YMR263W, strain SAP30, hits give low values 1 | S. cerevisiae deletion strains, locus YMR307W, strain GAS1, hits give low values 0.974 | S. cerevisiae deletion strains, locus YNL067W, strain RPL9B, hits give low values 0.981 | S. cerevisiae deletion strains, locus YNL071W, strain lat1, hits give low values 1.03 | S. cerevisiae deletion strains, locus YNL128W, strain TEP1, hits give low values 0.991 | S. cerevisiae deletion strains, locus YNL153C, strain GIM3, hits give low values 0.992 | S. cerevisiae deletion strains, locus YNL183C, strain NPR1, hits give low values 0.917 | S. cerevisiae deletion strains, locus YNL209W, strain ssb2, hits give low values 1.04 | S. cerevisiae deletion strains, locus YNL233W, strain BNI4, hits give low values 0.977 | S. cerevisiae deletion strains, locus YNL248C, strain rpa49, hits give low values 1.01 | S. cerevisiae deletion strains, locus YNL250W, strain rad50, hits give low values 0.981 | S. cerevisiae deletion strains, locus YNL271C, strain bni1, hits give low values 0.973 | S. cerevisiae deletion strains, locus YNL298W, strain CLA4, hits give low values 0.968 | S. cerevisiae deletion strains, locus YNL307C, strain MCK1, hits give low values 0.99 | S. cerevisiae deletion strains, locus YNL322C, strain KRE1 (second series), hits give low values 1.05 | S. cerevisiae deletion strains, locus YNL322C, strain KRE1, hits give low values 0.998 | S. cerevisiae deletion strains, locus YNR049C, strain mso1, hits give low values 1.03 | S. cerevisiae deletion strains, locus YNR052C, strain pop2, hits give low values 0.982 | S. cerevisiae deletion strains, locus YOL006C, strain TOP1, hits give low values 0.921 | S. cerevisiae deletion strains, locus YOL012C, strain htz1 0.945 | S. cerevisiae deletion strains, locus YOL147C, strain pex11, hits give low values 0.974 | S. cerevisiae deletion strains, locus YOR001W, strain rrp6, hits give low values 1.02 | S. cerevisiae deletion strains, locus YOR061W, strain CKA2, hits give low values 0.97 | S. cerevisiae deletion strains, locus YOR069W, strain VPS5, hits give low values 0.995 | S. cerevisiae deletion strains, locus YOR070C, strain gyp1, hits give low values 1.03 | S. cerevisiae deletion strains, locus YOR080W, strain dia2, hits give low values 1.04 | S. cerevisiae deletion strains, locus YOR083W, strain WHI5, hits give low values 0.979 | S. cerevisiae deletion strains, locus YOR106W, strain vam3, hits give low values 1.04 | S. cerevisiae deletion strains, locus YOR136W, strain idh2, hits give low values 0.98 | S. cerevisiae deletion strains, locus YOR144C, strain elg1, hits give low values 0.962 | S. cerevisiae deletion strains, locus YOR184W, strain ser1, hits give low values 0.97 | S. cerevisiae deletion strains, locus YOR231W, strain MKK1, hits give low values 1.01 | S. cerevisiae deletion strains, locus YOR265W, strain rbl2, hits give low values 1.03 | S. cerevisiae deletion strains, locus YOR270C, strain vph1, hits give low values 1.14 | S. cerevisiae deletion strains, locus YOR290C, strain snf2, hits give low values 1.02 | S. cerevisiae deletion strains, locus YOR316C, strain cot1, hits give low values 0.975 | S. cerevisiae deletion strains, locus YPL051W, strain arl3, hits give low values 1.02 | S. cerevisiae deletion strains, locus YPL055C, strain LGE1, hits give low values 1 | S. cerevisiae deletion strains, locus YPL078C, strain atp4, hits give low values 1.03 | S. cerevisiae deletion strains, locus YPL106C, strain sse1, hits give low values 1.06 | S. cerevisiae deletion strains, locus YPL240C, strain hsp82, hits give low values 1.02 | S. cerevisiae deletion strains, locus YPL241C, strain CIN2, hits give low values 0.994 | S. cerevisiae deletion strains, locus YPL256C, strain CLN2, hits give low values 0.982 | S. cerevisiae deletion strains, locus YPR119W, strain clb2, hits give low values 0.972 | S. cerevisiae deletion strains, locus YPR141C, strain kar3, hits give low values 0.979 | S. cerevisiae deletion strains, locus YPR163C, strain tif3, hits give low values 0.966 | S. cerevisiae deletion strains, locus YPR167C, strain met16, hits give low values 0.976 | S. cerevisiae deletion strains, strain wtn01, hits give low values 0.963 | S. cerevisiae strains, strain wild type, hits give low values 0.994
